Our source for the z-score values is PubChem BioAssay.

The assay in a line: MM1S cell viability effects, profiling panel, calcein-AM fluorescence, 48 h, basal (AID 1165).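 Note: viability of MM1S multiple myeloma cells under basal unstimulated conditions; test concentration not given here.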 Particulars: higher = more signal.
In the case of `C=C(/C(=C/C[C@H](OC(C)=O)c1ccc(CO)o1)c1cc(C(=O)OC)ccc1OC)C(C)C`, the z-score was -2.37.

Regarding `COC(=O)[C@@]1(Cc2ccccc2)N=C(c2ccc(OCCCO)cc2)O[C@H]1c1ccccc1`, the z-score was -3.6.

`CC(C)C[C@@H]1NC(=O)[C@@H]2C[C@H](C(=O)NCc3ccc(F)cc3)[C@H](c3cccc(OCCO)c3)N2C1=O`: the z-score was 1.04.

Regarding `O=C1c2ccccc2[C@](Cc2ccccc2I)(C(=O)NCCN2CCOCC2)[C@H](c2ccc(CO)cc2)N1C1CCCCC1`, the z-score is -0.196.

As for `O=C1c2ccccc2[C@](Cc2ccccc2I)(C(=O)NCCN2CCOCC2)[C@H](c2ccc(CO)cc2)N1Cc1ccccc1Cl`, the z-score is -1.66.

`CC(C)C(=C=CC[C@@H](O)c1ccc(OCCO)cc1)C[C@@H](O)COCc1ccccc1`: the z-score was -0.619.

Regarding `COC(=O)[C@]1(CCC(=O)OC(C)(C)C)N=C(c2ccc(OCCCO)cc2)O[C@@H]1c1ccccc1CN=[N+]=[N-]`, the z-score is -3.55.

Regarding `NC(=O)NCC#Cc1ccc2c(c1)[C@]1(C(=O)N2)[C@H](c2ccccc2OCCO)N2[C@H](c3ccccc3)[C@H](c3ccccc3)OC(=O)[C@H]2[C@@H]1C(=O)Nc1nc2ccccc2s1`, the z-score is 0.0225.

With `C=CCC(OC(C)=O)[C@@H]1[C@@H](N(Cc2ccc(-c3ccccc3)cc2)C(=O)Cc2ccc(OC)cc2)c2cc(OCCCO)ccc2N1C(=O)Cc1ccc2ccccc2c1` (stereo partly specified), the z-score was -0.391.

In the case of `C=C(CCCC)C(=O)CC[C@@H](OC(=O)c1ccccc1-c1ccccc1C(=O)O)c1ccc(OCCO)cc1`, the z-score was -3.37.

As to `CCCC[C@@H]1C[C@H]1[C@@H](NC(=O)c1ccco1)c1ccccc1C(F)(F)F`, the z-score was -1.1.
